{
  "source": "PubChem BioAssay AID651907",
  "about": "(Vanderbilt Specialized Chemistry Center, 2012)",
  "target": "Histone deacetylase 7 (Homo sapiens) (UniProt Q8WUI4)",
  "sequence (Q8WUI4 whole entry, looked up)": "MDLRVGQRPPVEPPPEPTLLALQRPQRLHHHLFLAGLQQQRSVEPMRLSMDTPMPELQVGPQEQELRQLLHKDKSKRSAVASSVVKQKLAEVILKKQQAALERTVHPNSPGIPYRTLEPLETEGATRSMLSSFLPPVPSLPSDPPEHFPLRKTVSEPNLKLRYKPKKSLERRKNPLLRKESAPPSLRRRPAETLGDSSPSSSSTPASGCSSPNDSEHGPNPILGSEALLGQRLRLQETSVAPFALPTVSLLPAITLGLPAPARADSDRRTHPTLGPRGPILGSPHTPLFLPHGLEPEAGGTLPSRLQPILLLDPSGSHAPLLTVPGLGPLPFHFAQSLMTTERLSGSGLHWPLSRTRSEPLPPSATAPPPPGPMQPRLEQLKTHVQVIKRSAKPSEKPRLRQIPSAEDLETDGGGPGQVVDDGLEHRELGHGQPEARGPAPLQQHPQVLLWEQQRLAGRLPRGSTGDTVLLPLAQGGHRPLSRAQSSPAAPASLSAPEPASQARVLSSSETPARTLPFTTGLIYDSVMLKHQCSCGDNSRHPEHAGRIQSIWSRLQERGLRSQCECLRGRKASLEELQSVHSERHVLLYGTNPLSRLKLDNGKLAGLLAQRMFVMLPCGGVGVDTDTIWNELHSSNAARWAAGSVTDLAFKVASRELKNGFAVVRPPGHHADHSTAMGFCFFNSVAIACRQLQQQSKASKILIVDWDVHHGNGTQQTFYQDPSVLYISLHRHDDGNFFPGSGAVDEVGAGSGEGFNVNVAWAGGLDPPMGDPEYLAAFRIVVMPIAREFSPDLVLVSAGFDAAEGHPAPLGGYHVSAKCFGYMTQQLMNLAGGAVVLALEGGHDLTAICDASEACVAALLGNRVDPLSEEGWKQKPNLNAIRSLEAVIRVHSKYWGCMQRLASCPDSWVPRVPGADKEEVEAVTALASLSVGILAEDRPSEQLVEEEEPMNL",
  "assay": "inhibitors of recombinant human HDAC7 – biochemical, selectivity assay for E-cadherin restoration project, profiling panel (AID 651907)",
  "conditions": "recombinant HDAC7, fluorogenic class IIa substrate; series mostly up to 10 µM",
  "note": "Active and inactive are the calls of the source. No rule for the calls is given here.",
  "data": [
    {"smiles": "O=C(NCCCNC(=O)c1ccc[nH]c1=O)c1cc(-c2ccccc2)on1", "values": [
      {"measurement": "outcome", "result": "inactive"}
    ]}
  ]
}
